Shown are actives, neighbours in structure and some others; about 21% of the full set was active somewhere.
HCV inh: qHTS Assay for Inhibitors of Hepatitis C Virus (HCV). Huh7.5.1 HCVcc-Cre infection, luciferase reporter, 44 h. Potency, µM (series often up to 41.8 µM), hits mostly inhibitors. hit rate 3.4% among 340,000. AID 651820, 2012
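Infectious HCV cell culture screen: compound-treated cells (1,000/well, pre-plated 4 h) are infected with HCVcc-Cre at roughly 0.5 moi and grown 44 h. Infection is quantified by luciferase signal after 15 min substrate incubation at room temperature.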
AMA1-RON2 inh: qHTS for Inhibitors of AMA1-RON; Towards Development of Antimalarial Drug Lead: Primary Screen; AID 720542, 2013; Potency, µM (doses to about 58.2 µM), usual class: inhibitors; AlphaScreen AMA1-biotinylated RON2 peptide binding; Plasmodium falciparum AMA1 (3D7) - RON2 peptide interaction; hit rate 0.2% among 360,000; note: nearly all actives have a fitted effect of over 45% in size
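AMA1 (3D7) with his tag at 25 nM final met compounds first, then biotinylated RON2 peptide at 25 nM; detection used donor plus acceptor beads, 10 µg/mL apiece, read by AlphaScreen after 30 min at room temperature.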
CHX counter: Cycloheximide Counterscreen for Small Molecule Inhibitors of Shiga Toxin; hit rate 12% among 300,000; max response, %; cell reporter, cycloheximide protein synthesis inhibition counterscreen; in the data active = max response mostly above about 13%, no sharp cut-off; inactive = mostly below about 14%; note: read at 38.3 µM for the half of the compounds with a filed dose
Shiga toxin inh: A qHTS for Small Molecule Inhibitors of Shiga Toxin | Vero cells, Shiga toxin protein synthesis inhibition reporter | inhibition, % at 38.7 µM | hit rate 9.2% among 290,000 | AID 2315, 2010; in the data active = inhibition mostly above about 28%, no sharp cut-off; inactive = mostly below about 43%
Pf growth 48h: Primary qHTS for delayed death inhibitors of the malarial parasite plastid, 48 hour incubation; P. falciparum luciferase growth in erythrocytes, 48 h; Potency, µM (top dose mostly 28.7 µM), actives largely listed as inhibitors; hit rate 5.9% among 310,000
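Here the parasites carry a stable luciferase gene and grow inside erythrocytes in Albumax-based RPMI medium with compound for one erythrocytic cycle. Activity is scored as loss of luminescent signal.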
Pf growth 96h: Primary qHTS for delayed death inhibitors of the malarial parasite plastid, 96 hour incubation; P. falciparum luciferase reporter growth, 96 h; Potency, µM (titrated, usually from 28.7 µM), usual class: inhibitors; hit rate 6.9% among 320,000; AID 504834, 2011
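P. falciparum expressing integrated firefly luciferase, in erythrocytes at 2% hematocrit, 0.05% parasitemia, incubated with compounds 96 h at 37 C, 5% CO2. Growth inhibition read as loss of luminescence; two-generation exposure targets delayed-death apicoplast inhibitors.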
Each line names hits and unclear results; the compound was inactive in the other large screens; ! = a repeat was not active. Unless noted, calls come from the whole dose curve; as a rule, active = well fitted curve in the direction sought with a large enough effect; inconclusive = small, poorly fitted or top-dose-only effect, or another doubt; inactive = no such curve, though single readings can be large; an effect the other way counts as inactive or inconclusive.

CSCCC(C(=O)NCc1ccccc1)n1c(C2CCN(C(C)=O)CC2)nc2ccccc21 (stereo unspecified)	none (no result: HCV inh, CHX counter, Shiga toxin inh, Pf growth 48h, Pf growth 96h)
c1ccc2c(c1)nc(N1CCOCC1)c1ccccc12	HCV inh inconclusive, Pf growth 48h inconclusive
Cc1ccc(C2=CN(Cc3ccccc3)CCC2=O)cc1	HCV inh inconclusive (no result: CHX counter, Shiga toxin inh, Pf growth 48h, Pf growth 96h)
C(#Cc1ccccc1)CN1CCCCC1	Pf growth 48h inconclusive
Cc1cc(C(=O)CN2C(=O)C(=O)N(Cc3ccccc3)C2=O)c(C)n1CC1COc2ccccc2O1 (stereo unspecified)	HCV inh 11µM, Pf growth 48h inconclusive, Pf growth 96h inconclusive
CC(C)N(Cc1ccccc1)S(=O)(=O)c1cccs1	none
CC(Sc1nc(-c2ccccc2)c(-c2ccccc2)[nH]1)C(=O)NCC1CCCO1 (stereo unspecified)	none (no result: HCV inh, CHX counter, Shiga toxin inh, Pf growth 48h, Pf growth 96h)
Cc1ccc([C@H]2N[C@]3(CCCN(Cc4ccc(F)cc4)C3=O)[C@H]3C(=O)N(C)C(=O)[C@@H]23)cc1	none (no result: HCV inh, CHX counter, Shiga toxin inh, Pf growth 48h, Pf growth 96h)
CCOC(=O)C1Oc2ccccc2C(c2ccc(C)cc2)=C1C(=O)OC (stereo unspecified)	HCV inh inconclusive, CHX counter 19 (no result: Pf growth 48h, Pf growth 96h)
CN(C)S(=O)(=O)N1CCC(Oc2cccc(C(=O)NC3CCOC3)c2)CC1 (stereo unspecified)	CHX counter 15
COc1cccc(CC(=O)Nc2nc(C)cs2)c1	CHX counter 43, Shiga toxin inh 72
Cc1ccc(-n2[nH]c(C)c(C=Nc3ccc4[nH]c(=O)[nH]c4c3)c2=O)cc1	none
O=C(CCN1CCOCC1)NC1CCCN(Cc2ccccc2F)C1 (stereo unspecified)	none
Cc1ccc(NC(=O)c2ccc3nc[nH]c3c2)nc1	none
COCCSc1nnc(NC(=O)CCS(=O)(=O)c2ccccc2)s1	HCV inh inconclusive
O=C(Nc1nc2c(s1)CN(Cc1ccccc1)CC2)C1CCC1	HCV inh inconclusive, CHX counter 31, Shiga toxin inh 74
C/C(CC(=O)Nc1ccccn1)=N\NC(=O)c1ccccc1O	HCV inh 7.1µM, CHX counter 52, Shiga toxin inh 68
CC(C)NC(=S)NC(=O)/C=C/c1ccc(F)cc1	none
CCCCC1=CC2=C(c3ccco3)C(=O)C(C)(OC(=O)c3ccc(OC)cc3)C(=O)C2=CN1CCCN(CC)CC (stereo unspecified)	Pf growth 48h inconclusive, Pf growth 96h 15µM
Cc1ccnn1-c1ccc(C(=O)N2CCCN(S(=O)(=O)c3ccc(F)cc3)CC2)cc1	Pf growth 48h inconclusive, Pf growth 96h inconclusive (no result: CHX counter, Shiga toxin inh)
O=C(C1CCN(C2CCN(Cc3ccsc3)CC2)CC1)N1CCOCC1	HCV inh inconclusive, Pf growth 96h inconclusive
Cc1ccc(SCc2nnc(N)s2)cc1	CHX counter 10
CCOCCc1nnc(NC(=O)CCS(=O)(=O)c2ccccc2)s1	none
Nc1nc(N)c(-c2ccccc2)s1	Pf growth 96h inconclusive (no result: HCV inh, AMA1-RON2 inh, CHX counter, Shiga toxin inh)
Cc1ccc2c(c1)c(/C=C/c1cc[n+](C)cc1)c(C)n2C	HCV inh 10µM, Pf growth 48h 0.93µM, Pf growth 96h 0.47µM
CC(C)(C)c1ccc(S(=O)(=O)N2CCN(C(=O)C3=COCCO3)CC2)cc1	Pf growth 48h inconclusive, Pf growth 96h 13µM (no result: CHX counter, Shiga toxin inh)
Cc1ccc(NC(=O)CSc2nc(NS(=O)(=O)c3ccccc3)cc(=O)[nH]2)cc1	Pf growth 96h 3.7µM (no result: Pf growth 48h)
CC1=C2C(=O)C3C(CC=C4CC(O)CCC43C)C2CCC12OC1CC(C)CNC1C2C (stereo unspecified)	Pf growth 48h 13µM, Pf growth 96h inconclusive
COC(=O)c1ccc(Cl)c(NC(=O)NC23CC4CC(CC(C4)C2)C3)c1	HCV inh inconclusive, Pf growth 96h 0.66µM (no result: Pf growth 48h)
CC1CC(Nc2ccccc2)c2ccccc2N1C(=O)c1cccnc1 (stereo unspecified)	HCV inh 5.62µM, Pf growth 48h inconclusive
COCC(C)N1CCC(Oc2ccc(C(=O)NCc3ccccn3)cc2)CC1 (stereo unspecified)	Pf growth 96h 12µM
COc1ccc(CCN=C(N)NS(=O)(=O)c2cc(F)ccc2F)cc1	none

Bioassay records from PubChem.
